# Assay results taken from PubChem BioAssay AID652115 (Broad Institute, 2013).
# Among all 330,000 compounds or so, about 3,800 (1.2%) were called active. Many of the other results were omitted from the sample, so actives are more common in it than they were. Values without a mark were called inactive. Rule as the data show it: active = inhibition above about 15%; inconclusive = no clear call, values can overlap the other calls; inactive = below that.
# Molecular target: NAD-dependent protein deacylase sirtuin-5, mitochondrial (Homo sapiens) (UniProt Q9NXA8)
# Assay: blockers of sirtuin-5 deacylase activity – biochemical, fluorescence imaging, single point, set 5, primary screen (AID 652115)
# Details: Purified SirT5, succinyl-peptide AMC, trypsin-coupled fluorescence; at 15 µM; stronger effect = higher value
# Sequence of NAD-dependent protein deacylase sirtuin-5, mitochondrial (Homo sapiens) (Q9NXA8 whole entry, looked up): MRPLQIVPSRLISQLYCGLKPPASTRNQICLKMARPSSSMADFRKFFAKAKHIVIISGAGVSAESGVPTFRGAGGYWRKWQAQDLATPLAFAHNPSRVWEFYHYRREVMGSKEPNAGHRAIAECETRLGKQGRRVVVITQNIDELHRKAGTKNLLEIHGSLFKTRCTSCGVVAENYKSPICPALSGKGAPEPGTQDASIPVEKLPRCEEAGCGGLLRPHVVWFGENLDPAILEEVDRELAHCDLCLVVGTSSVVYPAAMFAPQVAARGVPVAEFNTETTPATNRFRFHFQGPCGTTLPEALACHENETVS
row,SMILES,inhibition
1,Cc1noc(C)c1NC(=O)Nc1ccc2c(c1)C(=O)N([C@@H](C)CO)C[C@@H](C)[C@H](CN(C)C)O2,-1.93%
2,CO[C@@H]1CN(C)C(=O)c2ccc(NS(=O)(=O)c3ccc(Cl)cc3)cc2OC[C@@H](C)N(C)C[C@H]1C,-8.92%
3,CN(C)CC(=O)Nc1ccc2c(c1)[C@H]1C[C@H](CC(=O)NCc3ccccn3)O[C@@H](CO)[C@H]1O2,-6.14%
4,CN(C)Cc1cn(CC[C@H]2CC[C@H](NC(=O)Nc3ccccc3F)[C@@H](CO)O2)nn1,-13.2%
5,C[C@H]1CCCCO[C@@H](CN(C)Cc2ccc3c(c2)OCO3)[C@@H](C)CN([C@@H](C)CO)C(=O)c2cc(NC(=O)Nc3ccc(F)cc3)ccc2O1,1.57%
6,CO[C@@H]1CN(C)C(=O)c2cc(NC(C)=O)ccc2OC[C@H](C)N(C(=O)CC2CC2)C[C@@H]1C,0.181%
7,O=C(NCCc1ccc(F)cc1)c1ccc2nccnc2c1,16% (active)
8,CCCNC(=O)Nc1ccc2c(c1)C(=O)N(C)[C@H]1CC[C@H](CC(=O)NCC3CCCCC3)O[C@@H]1CO2,31.7% (active)
9,COc1cc(OC)c(OC)cc1CN1CCN(C(=O)c2cccc3ccccc23)CC1,-1.16%
10,COc1ccc(S(=O)(=O)NCCc2c[nH]c3ccccc23)cc1OC,21.4% (active)
11,CCOC(=O)c1ccc(Nc2cc3ccccc3c(=O)[nH]2)cc1,-0.372%
12,O=C(C[C@H]1C[C@H]2c3cc(NC(=O)NC4CCCC4)ccc3O[C@H]2[C@H](CO)O1)NCCc1ccccc1,-4.04%
13,C[C@@H]1CN([C@@H](C)CO)C(=O)c2cccc(NC(=O)c3cnccn3)c2O[C@H]1CN(C)Cc1ccc(C(=O)O)cc1,-1.49%
14,COc1ccc(S(=O)(=O)N2CCCCC2)cc1NC(=O)C1CC(=O)N(c2ccc3c(c2)OCCO3)C1 (configuration not stated),-0.216%
15,C[C@@H]1CN([C@H](C)CO)S(=O)(=O)c2ccc(C#CCC3CCCC3)cc2O[C@H]1CN(C)Cc1ccc(C(=O)O)cc1,15.8% (active)
16,C[C@@H](NC(=O)C[C@H]1C=C[C@H](NC(=O)C2CCOCC2)[C@H](CO)O1)c1ccccc1,2.71%
17,O=C(NNc1ncnc2c1cnn2-c1ccccc1)c1ccco1,16.9% (active)
18,COCC(=O)Nc1ccc2c(c1)C(=O)N(C)C[C@@H](OC)[C@H](C)CN(C(=O)c1ccccn1)[C@@H](C)CO2,0.122%
19,Cc1ccc(S(=O)(=O)N(C)C[C@@H]2OCc3ccccc3-c3c(n(C)c4ccccc34)C(=O)N([C@@H](C)CO)C[C@@H]2C)cc1,17.7% (active)

row,SMILES,inhibition
1,C[C@@H]1CN([C@@H](C)CO)C(=O)Cc2cc(NS(=O)(=O)c3cccs3)ccc2O[C@@H]1CN(C)C(=O)Nc1ccc(C(F)(F)F)cc1,3.48%
2,CN1C(=O)c2cc(NC(=O)c3cccc(F)c3)ccc2OC[C@H]2O[C@@H](CC(=O)NCc3ccccc3Cl)CC[C@@H]21,6.51%
3,COCC(C)n1c(SCc2ccc(C(=O)OC)o2)nc2ccccc2c1=O (configuration not stated),1.17%
4,C[C@H]1CN([C@@H](C)CO)C(=O)c2cc(NC(=O)Cc3cn(C)c4ccccc34)ccc2O[C@H]1CN(C)Cc1ccc(Cl)c(Cl)c1,7.81%
5,CC(Sc1nnc(CNC(=O)c2ccccc2F)n1C)C(=O)Nc1nccs1 (configuration not stated),-2.13%
6,O=C(N/N=C/c1ccco1)c1ccc(NC(=O)C2CC2)cc1,0.297%
7,COc1cccc(S(=O)(=O)N(C)C[C@@H]2Oc3cc(C#CCN(C)C)ccc3S(=O)(=O)N([C@@H](C)CO)C[C@@H]2C)c1,-0.424%
8,CC(=O)N1[C@@H](CO)[C@@H](c2ccc(C3=CCCC3)cc2)C12CN(C(=O)C1CC1)C2,3.6%
9,COCCCNC(=O)[C@@]1(C)c2ccccc2C(=O)N(Cc2ccc(OC(F)(F)F)cc2)[C@H]1c1ccc(CO)cc1,0.166%
10,O=C(N/N=C/c1ccc2c(c1)OCO2)C(=O)N1CCCC1,-0.951%
11,O=C(C[C@H]1C[C@@H]2c3cc(NC(=O)C4CCC4)ccc3O[C@@H]2[C@H](CO)O1)NCCN1CCCCC1,-1.29%
12,O=C(C[C@@H]1C=C[C@@H](NC(=O)C2CCC2)[C@H](CO)O1)NCC1CC1,-2.09%
13,CN(C)C(=O)[C@@H]1[C@@H](CO)[C@@H]2Cn3c(ccc(-c4ccccc4)c3=O)[C@@H]2N1CCC(F)(F)F,0.07%
14,CC(C)Oc1ccc(C(=O)NCC(=O)Nc2ccc3c(c2)CCC3)cc1,-4.19%
15,Cc1cc([N+](=O)[O-])ccc1NS(=O)(=O)c1ccccc1,4.53%
16,COc1cc(OC)c(S(=O)(=O)Nc2ccccc2C(=O)O)cc1S(=O)(=O)Nc1ccccc1C(=O)O,0.719%
17,O=C(Nc1ccccc1F)N1C[C@@H]2[C@H](c3ccccc31)[C@@H](CO)N2C(=O)Nc1ccccc1,-0.735%
18,O=C(Cc1ccccn1)NCC[C@H]1CC[C@@H](NS(=O)(=O)c2ccc(F)cc2)[C@H](CO)O1,-3.9%
